# Measured values reported in PubChem BioAssay (NCI).
# About 83,000 compounds went through this panel and 20% of them were active in at least one assay; those are over-represented in the sample as a whole.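 Testing used 96-well plates and a 48-hour single-concentration exposure. Example: -40 means 40% of the starting cells died.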 A number with no mark means an inactive call. Active and inactive are the calls of the source. The calls were made as follows: active = growth percent below 10; inactive = the rest.
# How the values were obtained:
# Assay in all cases: NCI-60 one-dose screen, 48 h (100 = growth as untreated, 0 = no growth, -100 = all killed)
# Conditions in all cases: 10 µM unless noted
# SK-MEL-2 melanoma = system: SK-MEL-2 melanoma
# EKVX NSCLC = system: EKVX NSCLC
# SN12C renal = system: SN12C renal
# UO-31 renal = system: UO-31 renal
# TK-10 renal = system: TK-10 renal
# ACHN renal = system: ACHN renal
# CAKI-1 renal = system: CAKI-1 renal
# A498 renal = system: A498 renal
# CCRF-CEM leukemia = system: CCRF-CEM leukemia
# MOLT-4 leukemia = system: MOLT-4 leukemia
# RPMI-8226 leukemia = system: RPMI-8226 leukemia
# OVCAR-8 ovarian = system: OVCAR-8 ovarian
# OVCAR-5 ovarian = system: OVCAR-5 ovarian
# OVCAR-4 ovarian = system: OVCAR-4 ovarian
# SK-OV-3 ovarian = system: SK-OV-3 ovarian
# IGROV1 ovarian = system: IGROV1 ovarian
# OVCAR-3 ovarian = system: OVCAR-3 ovarian
# HS 578T breast = system: HS 578T breast
# NCI/ADR-RES ovarian = system: NCI/ADR-RES ovarian
SMILES,growth (SK-MEL-2 melanoma),growth (EKVX NSCLC),growth (SN12C renal),growth (UO-31 renal),growth (TK-10 renal),growth (ACHN renal),growth (CAKI-1 renal),growth (A498 renal),growth (CCRF-CEM leukemia),growth (MOLT-4 leukemia),growth (RPMI-8226 leukemia),growth (OVCAR-8 ovarian),growth (OVCAR-5 ovarian),growth (OVCAR-4 ovarian),growth (SK-OV-3 ovarian),growth (IGROV1 ovarian),growth (OVCAR-3 ovarian),growth (HS 578T breast),growth (NCI/ADR-RES ovarian)
Nc1nc(-c2cccc3ccccc23)cc2ccccc12,27.7%,46%,35.8%,19.6%,55.8%,36.6%,15.6%,-19.8% (active),29%,-3.33% (active),4.38% (active),17.9%,20.9%,61.4%,8.91% (active),-48.5% (active),-32.2% (active),-4.65% (active),2.9% (active)
CCCCC1CCCC12NC(=O)NC2=O (centres undefined),100%,107%,96%,85.1%,92.7%,99.4%,107%,98.3%,101%,122%,101%,113%,88.2%,106%,110%,88.8%,92.8%,112%,92.9%
O=C(/C=C/c1sc(Cl)nc1Cl)c1ccc(Br)cc1,96.4%,96.5%,41.7%,80.2%,92.3%,75.6%,87.1%,92.2%,29.9%,29.9%,30.9%,90%,95.3%,108%,105%,68.5%,40%,93.5%,104%
OC(COc1ccccc1)CN1CCN(c2ccc(Cl)cc2)CC1 (centres undefined),104%,109%,97.2%,78.8%,105%,107%,94.7%,104%,-5.19% (active),93.1%,95.1%,93.9%,111%,97.6%,102%,124%,100%,100%,101%
COc1ccc(C(=O)C(C)C)c2ccccc12,97.9%,94.7%,109%,90.8%,90.5%,100%,97.9%,99%,-25.6% (active),97.2%,82.5%,126%,98%,108%,107%,128%,120%,90.8%,107%
Cc1oc2nc[nH]c(=O)c2c1C(=O)/C=C/c1ccc(Br)cc1,11.9%,19.7%,1.76% (active),19.4%,40.9%,1.43% (active),28.4%,23.7%,6.65% (active),8.42% (active),-3.59% (active),7.33% (active),22.3%,36%,31.5%,8.79% (active),-10.9% (active),24.3%,-30.5% (active)
O=C1COCCN1c1ccc(NCc2cn(C(=O)c3ccc(Cl)cc3)c3ccccc23)cc1,61.5%,83.9%,74.9%,43.6%,-26% (active),65.7%,-28.7% (active),-88.9% (active),77.1%,85.7%,52.6%,66%,-25.7% (active),3.22% (active),15.7%,-2.18% (active),10.6%,72.9%,67%
Cc1nc(/N=C(\N)NC(=O)Nc2ccccc2Cl)sc1C,45.6%,48.7%,42.7%,58.1%,70.7%,52.3%,30.9%,-15.9% (active),16.4%,43.6%,8.06% (active),33.9%,51.3%,55.1%,45.4%,42.8%,12.1%,13.5%,15.7%
COc1ccc(S(=O)(=O)n2cc(C3OC(c4cc(OC)c(OC)c(OC)c4)=NN3C(C)=O)c3ccccc32)cc1OC (centres undefined),95.5%,78.9%,88%,58.2%,94.9%,85.3%,76.2%,117%,73.4%,58.7%,61.5%,80.9%,85.8%,77.9%,96.6%,83.5%,112%,92.3%,81.7%
Oc1ccc(-c2nc3ccc4[nH]ncc4c3c3c2CCCC3)c2cccnc12,5.36% (active),-23.1% (active),4.02% (active),-30.4% (active),17.4%,2.65% (active),-25.7% (active),-25.7% (active),4.86% (active),5.17% (active),-6.23% (active),9.31% (active),21.9%,10.2%,-0.881% (active),6.65% (active),18.3%,-14.7% (active),7.95% (active)
c1ccc(-c2nc3nonc3nc2-c2ccccc2)cc1,79%,67%,68.7%,36.3%,81.4%,53.9%,51%,-10.9% (active),80.7%,70.9%,71.9%,72.8%,82.3%,22.7%,74%,60.8%,12.8%,64.3%,74.4%
COc1ccc(N2C(=O)C(Oc3ccccc3)C2c2ccc(C)cc2)cc1 (centres undefined),106%,88.8%,104%,91.9%,126%,95.7%,93%,77.9%,101%,101%,106%,91.8%,100%,93.4%,106%,102%,112%,94%,101%
CSc1nc2ccc(C)cc2cc1/C=N/O,74.7%,67.8%,91.9%,66.4%,101%,82.8%,80.4%,85.2%,105%,83%,106%,84.6%,81.6%,91%,86%,87.8%,106%,75%,98.1%
CC1=NN(c2ccc(S(=O)(=O)O)cc2)C(=O)C1N=Nc1ccc(-c2ccc(N=Nc3ccc(OS(=O)(=O)c4ccc(C)cc4)cc3)c(S(=O)(=O)O)c2)cc1 (centres undefined),78.8%,107%,93.6%,69.8%,97.2%,102%,100%,95.2%,67.8%,84.3%,74.5%,102%,76.6%,93.8%,95.4%,-7.99% (active),111%,80%,97.9%
O=C(CSc1nccc(Nc2ccc(S(=O)(=O)Nc3nccs3)cc2)n1)c1ccc(C(F)(F)F)cc1,102%,94.4%,102%,69.2%,112%,100%,90.1%,109%,108%,112%,104%,96.2%,111%,106%,96.9%,91.1%,112%,98.5%,98.5%
COc1cc(-c2nc3sccn3c2-c2ccnc(NCCCNS(=O)(=O)c3ccc(F)cc3)n2)ccc1F,69.6%,83.6%,62.1%,48.6%,118%,60.7%,61.1%,96.7%,24.7%,47.7%,9.51% (active),26.7%,112%,51.9%,90.4%,69.6%,65.9%,92.6%,34.2%
